Records with an inconclusive call do not appear. Calls of active or inactive are those of the source. Calls follow the shape of the dose curve; as a rule, active = well fitted activation curve with a large enough effect; inconclusive = small, poorly fitted or top-dose-only effect; inactive = no such curve, though single readings can be large or run the other way.

20 molecules from PubChem BioAssay AID624331 (National Center for Advancing Translational Sciences (NCATS), 2012) can be followed below.
Potency is read from the fitted curve at half-maximal effect.

The test in a line: qHTS assay for re-activators of p53 using a Luc reporter: Hit Validation with no p53 Expressed. As to activity change, positive = activation: 0% is about no effect. The following applies: p53-null cells, luciferase reporter counter-screen; series mostly up to 46.1 µM; activity change, positive = activation: at the top concentration. The essentials:
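Counter-screen of primary hits in a cell line not transfected with p53, in Opti-MEM with 10% FBS; compounds at several concentrations (10 mM stock, 1:5; top 46.1 µM in well), 24 h at 37 deg C, 5% CO2. Luminescence read after 10 min with Amplite reagent.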
As to `O=C(Nc1ccc(F)cc1F)c1cc2nc3c(c(C(F)(F)F)n2n1)CCCC3`, the Potency was 5.8 µM (active).

As for `O=C(CCC1CCCC1)Nc1ccc(Br)cn1`, the “activity change, positive = activation” value was 74.3% (inactive). On the same count and under the same terms, the same measure for `Cc1cc(C)cc(OCC(=O)NNC(=O)c2ccccn2)c1`: 0.0043% (inactive); for `C/C(=N\NC(=O)c1cccc(Br)c1)c1ccccn1`: 147% (inactive); for `CCN(CC)C(=O)CSC(=Nc1ccccc1F)NC#N`: 23% (inactive). The same measure, in the same setting: the same measure for `Fc1ccc(CCNC(=S)Nc2ccc(F)cc2)cc1`: -12.1% (inactive). On the same count and under the same terms, the same measure for `CCS(=O)(=O)NCCc1csc(-c2ccccc2)n1`: -21.3% (inactive); for `COc1cccc(NC(=O)CSC2=C(C#N)C(c3ccco3)C3=C(CCCC3=O)N2)c1` (stereo not given): -26.5% (inactive). Regarding `Cc1ccc2nc(C(F)(F)F)c(C#N)c(N)c2c1`, the “activity change, positive = activation” value is -43.8% (inactive). Still for that read-out and setting: the same measure for `Cc1c(C(=O)N(C)c2ccccc2Cl)cnn1-c1ccccc1`: -31.1% (inactive); for `COc1ccc(-c2cc(C(F)(F)F)nc(-n3ccnc3C)n2)cc1`: -11.3% (inactive). The same measure, in the same setting: the same measure for `O=C(CNC(=O)c1cccc(F)c1)N/N=C/c1cc(Br)ccc1OC(=O)/C=C/c1ccco1`: -30.7% (inactive); for `CN1CCc2c(sc(NC(=O)C3COc4ccccc4O3)c2C(N)=O)C1` (stereo not given): -38.2% (inactive). As for `O=C(NNC1=C(C(=O)C(F)(F)F)CCC1)c1cccc(O)c1`, the “activity change, positive = activation” value was -60.1% (inactive). Turning to `Cc1cc(C)n2cc(CSc3nc4ccccc4s3)nc2n1`, the “activity change, positive = activation” value was -26.5% (inactive). Same read-out and setting: the figure for `c1nc(C2CCCCC2)cc2cc3c(cc12)OCO3` is 34.3% (inactive); for `N#Cc1nc(COc2ccccc2)oc1N1CCOCC1` it is 0.149% (inactive); for `Cc1ccc(NC(=O)C2CCCO2)cc1[N+](=O)[O-]` (stereo not given) it is -2.44% (inactive). The same measure, in the same setting: the same measure for `Cc1ccc(NC(=O)/C=C/c2ccc([N+](=O)[O-])s2)c(C)c1`: -74.5% (inactive).

As to `CCc1ccc(OCC(=O)NC(NC(=S)Nc2ccccc2C)C(Cl)(Cl)Cl)cc1` (stereo not given), the “activity change, positive = activation” value is -20.1% (inactive).
